Test results published in the supplement of paper PMC8728848.
Many of the other results were omitted from the sample, so the strongest signals are more common in it than they were.

Legend:
Experiment in all cases: glycan array binding signal (z-score within array); higher = stronger binding
Conditions in all cases: glycan notation: IUPAC condensed, linker removed; mutation: R343I
Fuc(a1-2)Gal(b1-4)Glc6S = target: Fuc(a1-2)Gal(b1-4)Glc6S
In short: (§1)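 The binding signal is a Z-score computed within each array. Data were drawn from 3228 arrays in the Consortium for Functional Glycomics database, restricted to those with a known protein sequence. Scores were averaged over arrays of the same protein sequence at different concentrations or buffers, and over linkers, and negative values can be taken as non-binding.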

Fuc(a1-2)[Gal(a1-3)]Gal = target: Fuc(a1-2)[Gal(a1-3)]Gal
In short: as §1

[1] = target: Fuc(a1-2)[Gal(a1-3)]Gal(b1-3)GlcNAc
In short: as §1

[2] = target: Fuc(a1-2)[GalNAc(a1-4)]Gal(b1-4)GlcNAc
In short: as §1

Fuc(a1-3)GlcNAc = target: Fuc(a1-3)GlcNAc
In short: as §1

[3] = target: Fuc(a1-3)[Gal(b1-4)]GlcNAc(b1-2)Man(a1-3)[Fuc(a1-3)[Gal(b1-4)]GlcNAc(b1-2)Man(a1-6)]Man(b1-4)GlcNAc(b1-4)GlcNAc
In short: as §1

[4] = target: Fuc(a1-3)[Gal(b1-4)]GlcNAc(b1-2)Man(a1-6)[Gal(b1-4)GlcNAc(b1-2)Man(a1-3)]Man(b1-4)GlcNAc(b1-4)GlcNAc
In short: as §1

Gal(a1-2)Gal = target: Gal(a1-2)Gal
In short: as §1

Gal(a1-3)GalNAc = target: Gal(a1-3)GalNAc
In short: as §1

Gal(a1-4)GlcNAc = target: Gal(a1-4)GlcNAc
In short: as §1

[5] = target: Gal(b1-3)[GlcNAc(b1-6)]GalNAc
In short: as §1

[6] = target: Gal(b1-3)[Neu5Ac(b2-6)]GalNAc
In short: as §1

[7] = target: Gal(b1-4)GalNAc(a1-3)[Fuc(a1-2)]Gal(b1-4)GlcNAc
In short: as §1

[8] = target: Gal(b1-4)GlcNAc(b1-6)GalNAc
In short: as §1

[9] = target: GlcNAc(b1-2)Man(a1-3)[GlcNAc(b1-2)Man(a1-6)]Man(b1-4)GlcNAc(b1-4)GlcNAc
In short: as §1

GlcNAc(b1-3)Man = target: GlcNAc(b1-3)Man
In short: as §1

[10] = target: GlcNAc(b1-4)[GlcNAc(b1-6)]GalNAc
In short: as §1

[11] = target: Man(a1-2)Man(a1-2)Man(a1-3)Man
In short: as §1

[12] = target: Man(a1-2)Man(a1-3)[Man(a1-2)Man(a1-6)]Man(a1-6)[Man(a1-2)Man(a1-2)Man(a1-3)]Man
In short: as §1

[13] = target: Man(a1-2)Man(a1-3)[Man(a1-6)]Man(a1-6)[Man(a1-2)Man(a1-3)]Man(b1-4)GlcNAc(b1-4)GlcNAc
In short: as §1

[14] = target: Man(a1-2)Man(a1-6)[Man(a1-3)]Man(a1-6)[Man(a1-2)Man(a1-2)Man(a1-3)]Man
In short: as §1

Man(a1-3)[Man(a1-6)]Man = target: Man(a1-3)[Man(a1-6)]Man
In short: as §1

Man(a1-6)Man = target: Man(a1-6)Man
In short: as §1

[15] = target: Neu5Ac(a2-3)Gal(b1-3)GlcNAc(b1-3)Gal(b1-3)GlcNAc
In short: as §1

[16] = target: Neu5Ac(a2-3)Gal(b1-3)GlcNAc6S
In short: as §1

[17] = target: Neu5Ac(a2-3)Gal(b1-4)GlcNAc(b1-3)Gal(b1-4)GlcNAc
In short: as §1

[18] = target: Neu5Ac(a2-3)Gal(b1-4)GlcNAc(b1-6)[Neu5Ac(a2-3)Gal(b1-3)]GalNAc
In short: as §1

Neu5Ac(a2-6)GalNAc = target: Neu5Ac(a2-6)GalNAc
In short: as §1

[19] = target: Neu5Ac(a2-8)Neu5Ac(a2-3)Gal(b1-4)Glc
In short: as §1

B1: Surfactant Protein D (Human); Neck + Carbohydrate Recognition Domain (NCRD) (Homo sapiens) (protein)
chain: MLLFLLSALVLLTQPLGYLEAEMKTYSHRTMPSACTLVMCSSVESGLPGRDRDGREGPRGEKGDPGLPGAAGQAGMPGQAGPVGPKGDNGSVGEPGPKGDTGPSGPPGPPGVPGPAGREGALGKQGNIGPQGKPGPKGEAGPKGEVGAPGMQGSAGARGLAGPKGERGVPGERGVPGNTGAAGSAGAMGPQGSPGARGPPGLKGDKGIPGDKGAKGESGLPDVASLRQQVEALQGQVQHLQAAFSQYKKVELFPNGQSVGEKIFKTAQFVKPFTEAQLLCTQAGGQLASPRSAAENAALQQLVVAKNEAAFLSMTDSKTEGKFTYPTGESLVYSNWAPGEPNDDGGSEDCVEIFTNGKWNDIACGEKRLVVCEF
Question: Which results are given for B1?
Answer: glycan array binding signal (z-score) (Fuc(a1-2)Gal(b1-4)Glc6S): -0.274; glycan array binding signal (z-score) (Fuc(a1-2)[Gal(a1-3)]Gal): -0.265; glycan array binding signal (z-score) [1]: -0.272; glycan array binding signal (z-score) [2]: -0.266; glycan array binding signal (z-score) (Fuc(a1-3)GlcNAc): 5.51; glycan array binding signal (z-score) [3]: -0.264; glycan array binding signal (z-score) [4]: -0.272; glycan array binding signal (z-score) (Gal(a1-2)Gal): -0.275; glycan array binding signal (z-score) (Gal(a1-3)GalNAc): -0.268; glycan array binding signal (z-score) (Gal(a1-4)GlcNAc): -0.27; glycan array binding signal (z-score) [5]: -0.274; glycan array binding signal (z-score) [6]: -0.276; glycan array binding signal (z-score) [7]: -0.263; glycan array binding signal (z-score) [8]: -0.275; glycan array binding signal (z-score) [9]: 5.45; glycan array binding signal (z-score) (GlcNAc(b1-3)Man): -0.076; glycan array binding signal (z-score) [10]: -0.05; glycan array binding signal (z-score) [11]: 4.64; glycan array binding signal (z-score) [12]: 4.37; glycan array binding signal (z-score) [13]: 4.08; glycan array binding signal (z-score) [14]: 4.33; glycan array binding signal (z-score) (Man(a1-3)[Man(a1-6)]Man): 0.263; glycan array binding signal (z-score) (Man(a1-6)Man): -0.261; glycan array binding signal (z-score) [15]: -0.268; glycan array binding signal (z-score) [16]: -0.275; glycan array binding signal (z-score) [17]: -0.278; glycan array binding signal (z-score) [18]: -0.275; glycan array binding signal (z-score) (Neu5Ac(a2-6)GalNAc): -0.269; glycan array binding signal (z-score) [19]: -0.267
